Results from PubChem BioAssay.
Calls of active or inactive are those of the source.

Tests used:
[1] = E. coli DRC41 culture turbidity changes, primary screen, E. coli filamentation inducer project, strain DRC41, OD650, 48 h (AID 1152);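 also: E. coli MC1000 strain DRC41 lacking acrAB efflux pump and sulA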; conditions: E. coli DRC41 (acrAB sulA), higher = more signal, called active from +8 up or from −8 down
[2] = small-molecule binders of probe aLefty1, primary screen, biochemical, small-molecule microarray, 635/667 nm fluorescence (AID 1153); conditions: higher = more signal;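 also: score merges spot fluorescence with signal-to-noise ratio from the scanned slide images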
[3] = PSAC antagonists in infected red cells, primary screen, cell-based, P. falciparum Indochina, OD700, 1 h (AID 1154); conditions: P. falciparum Indochina infected RBC osmotic lysis, higher = more signal, called active from +8 up or from −8 down
[4] = PSAC antagonists in infected red cells, primary screen, cell-based, P. falciparum Indochina, OD700, 2 h (AID 1155);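 also: lysis reports solute entry through the parasite surface anion channel PSAC; channel blockers reduce lysis of infected cells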; conditions: P. falciparum Indochina infected erythrocytes, osmotic lysis OD700; higher = more signal, called active from +8 up or from −8 down
[5] = osmotic lysis modulators in infected erythrocytes, primary screen, PSAC antagonist project, cell-based, P. falciparum Indochina, OD700, 3 h (AID 1156); conditions: higher = more signal, called active from +8 up or from −8 down
[6] = PSAC antagonists in infected red cells, primary screen, cell-based, P. falciparum Indochina, OD700, 18 h (AID 1157); conditions: P. falciparum Indochina infected erythrocytes, osmotic lysis OD700, 18 h; higher = more signal, called active from +8 up or from −8 down
[7] = modulators of S6 phosphorylation in cells, primary screen, cell-based, A549, cytoblot, luminescence, serum-stimulated (AID 1158); conditions: A549 phospho-S6 cytoblot, 5 h, higher = more signal;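 also: serum-stimulated A549 lung adenocarcinoma cells; signal is phosphorylated S6 detected by cytoblot immunostaining with HRP secondary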
[8] = biological target: NADPH oxidase 2 (Homo sapiens) (UniProt P04839); assay: NOX2-dependent H2O2 signal modulators, primary screen, NOX inhibitor project, cell-based, HEK293-NOX2, PMA-stimulated, Amplex Red fluorescence (AID 1159); conditions: 45 min, higher = more signal, called active from +8 up or from −8 down; also: test concentration not given here
[9] = biological target: NADPH oxidase 4 (Homo sapiens) (UniProt Q9NPH5); assay: NOX4-dependent H2O2 signal modulators, primary screen, NOX inhibitor project, cell-based, HEK293-NOX4, tetracycline-induced, Amplex Red fluorescence (AID 1160); conditions: 45 min, higher = more signal, called active from +8 up or from −8 down
[10] = biological target: NADPH oxidase 5 (Homo sapiens) (UniProt Q96PH1); assay: NOX5-dependent H2O2 signal modulators, primary screen, NOX inhibitor project, cell-based, HEK293-NOX5, Amplex Red fluorescence (AID 1161); conditions: HEK293-NOX5, ionomycin, 45 min, higher = more signal
[11] = A549 cell viability effects, profiling panel, calcein-AM fluorescence, 48 h, basal (AID 1162); conditions: higher = more signal; also: test concentration not given here
[12] = adipocyte viability effects, profiling panel, cell-based, 3T3-L1 adipocytes, calcein-AM fluorescence, 48 h, basal (AID 1163); conditions: 3T3-L1 adipocytes viability, higher = more signal; also: test concentration not given here
[13] = HepG2 cell viability effects, profiling panel, calcein-AM fluorescence, 48 h, basal (AID 1164); conditions: higher = more signal; also: test concentration not given here
[14] = MM1S cell viability effects, profiling panel, calcein-AM fluorescence, 48 h, basal (AID 1165); conditions: higher = more signal;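 also: viability of MM1S multiple myeloma cells under basal unstimulated conditions; test concentration not given here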
[15] = basal RPMI8226 viability, no added stimulus, profiling panel, cell-based, calcein-AM fluorescence, 48 h, PK04 Diversity Set (AID 1166); conditions: RPMI8226 myeloma viability, higher = more signal;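 also: cells grown under basal conditions without added stimulus; test concentration not given here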
[16] = basal HepG2 mitochondrial membrane potential changes, profiling panel, cell-based, JC-1 fluorescence, 24 h, 100 nL compound (AID 1167); conditions: higher = more signal; also: test concentration not given here
[17] = basal 3T3-L1 adipocyte mitochondrial potential changes, profiling panel, cell-based, JC-1 fluorescence, 3T3-L1 adipocytes, 24 h, 100 nL compound (AID 1168); conditions: JC-1 mitochondrial fluorescence, higher = more signal, called active from +8 up or from −8 down; also: test concentration not given here
[18] = basal RPMI8226 mitochondrial membrane potential changes, profiling panel, cell-based, JC-1 fluorescence, 24 h, 100 nL compound (AID 1169); conditions: RPMI8226 myeloma, JC-1 mitochondrial potential fluorescence, higher = more signal; also: test concentration not given here
[19] = basal MM1S mitochondrial membrane potential changes, profiling panel, cell-based, JC-1 fluorescence, 24 h, 100 nL compound (AID 1170); conditions: higher = more signal; also: test concentration not given here
[20] = A549 lung cancer cell viability effects, profiling panel, resazurin fluorescence, 24 h, PK04 Diversity Set (AID 1171); conditions: higher = more signal, called active from +8 up or from −8 down; also: test concentration not given here

NADPH oxidase 2 (Homo sapiens), sequence (P04839 whole entry, looked up): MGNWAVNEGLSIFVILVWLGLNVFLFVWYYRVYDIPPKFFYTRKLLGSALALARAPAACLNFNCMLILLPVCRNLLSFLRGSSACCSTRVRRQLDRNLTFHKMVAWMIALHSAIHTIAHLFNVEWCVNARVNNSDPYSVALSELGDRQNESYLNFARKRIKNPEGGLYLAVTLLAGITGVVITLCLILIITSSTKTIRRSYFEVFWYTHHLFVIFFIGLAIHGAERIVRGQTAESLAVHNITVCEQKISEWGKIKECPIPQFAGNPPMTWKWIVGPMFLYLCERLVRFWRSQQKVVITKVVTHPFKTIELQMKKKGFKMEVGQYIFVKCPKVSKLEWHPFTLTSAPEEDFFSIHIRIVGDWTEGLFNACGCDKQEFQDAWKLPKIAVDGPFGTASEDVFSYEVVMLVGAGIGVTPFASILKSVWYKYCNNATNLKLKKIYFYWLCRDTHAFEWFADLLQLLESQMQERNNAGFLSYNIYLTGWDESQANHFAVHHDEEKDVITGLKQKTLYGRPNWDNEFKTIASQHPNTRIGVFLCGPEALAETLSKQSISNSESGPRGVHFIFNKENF
NADPH oxidase 5 (Homo sapiens), sequence (Q96PH1 whole entry, looked up): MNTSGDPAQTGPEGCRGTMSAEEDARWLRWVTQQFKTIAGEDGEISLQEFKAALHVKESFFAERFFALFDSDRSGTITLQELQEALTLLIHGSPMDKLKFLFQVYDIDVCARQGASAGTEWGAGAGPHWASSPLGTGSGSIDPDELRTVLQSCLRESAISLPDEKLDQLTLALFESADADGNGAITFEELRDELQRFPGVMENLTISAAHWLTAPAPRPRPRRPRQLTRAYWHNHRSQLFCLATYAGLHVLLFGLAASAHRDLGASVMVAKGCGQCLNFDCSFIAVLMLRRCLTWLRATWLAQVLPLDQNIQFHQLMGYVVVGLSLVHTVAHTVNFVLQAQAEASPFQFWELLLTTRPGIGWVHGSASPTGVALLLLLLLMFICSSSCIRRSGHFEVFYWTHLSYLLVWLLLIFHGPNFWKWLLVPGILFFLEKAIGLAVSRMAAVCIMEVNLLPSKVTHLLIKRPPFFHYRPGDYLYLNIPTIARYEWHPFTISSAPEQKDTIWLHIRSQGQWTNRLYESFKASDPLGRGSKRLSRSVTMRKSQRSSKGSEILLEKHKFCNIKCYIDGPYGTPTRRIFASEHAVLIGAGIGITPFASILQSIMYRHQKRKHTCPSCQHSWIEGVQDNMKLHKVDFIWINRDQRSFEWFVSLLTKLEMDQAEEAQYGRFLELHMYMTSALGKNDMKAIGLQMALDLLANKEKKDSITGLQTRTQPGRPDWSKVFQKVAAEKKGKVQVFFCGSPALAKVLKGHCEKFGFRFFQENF
NADPH oxidase 4 (Homo sapiens), sequence (Q9NPH5 whole entry, looked up): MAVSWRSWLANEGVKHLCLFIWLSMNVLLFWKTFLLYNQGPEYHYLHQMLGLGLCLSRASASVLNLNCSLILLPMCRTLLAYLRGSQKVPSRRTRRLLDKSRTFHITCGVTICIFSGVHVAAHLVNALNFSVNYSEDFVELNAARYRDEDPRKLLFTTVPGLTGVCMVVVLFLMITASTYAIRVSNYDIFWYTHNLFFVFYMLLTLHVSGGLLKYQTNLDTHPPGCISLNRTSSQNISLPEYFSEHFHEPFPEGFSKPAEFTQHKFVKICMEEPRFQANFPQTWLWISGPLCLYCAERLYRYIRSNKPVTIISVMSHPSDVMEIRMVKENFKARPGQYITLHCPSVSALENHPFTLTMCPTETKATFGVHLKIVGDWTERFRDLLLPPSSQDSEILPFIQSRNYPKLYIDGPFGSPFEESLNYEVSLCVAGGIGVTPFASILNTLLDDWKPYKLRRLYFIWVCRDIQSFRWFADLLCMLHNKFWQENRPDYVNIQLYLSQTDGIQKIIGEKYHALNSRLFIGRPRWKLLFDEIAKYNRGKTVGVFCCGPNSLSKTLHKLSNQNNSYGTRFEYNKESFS

Cc1ccccc1C(O)C1C=CC2C(=O)N(C)C(=O)C2N1Nc1ccccc1 (stereo not given)
z-score [1]: -1.71 (inactive) | composite z-score [2]: 0.274 | z-score [3]: 1.15 (inactive) | z-score [4]: 0.737 (inactive) | z-score [5]: -0.0787 (inactive) | z-score [6]: 1.1 (inactive) | z-score [7]: -0.711 | z-score [8]: -1.39 (inactive) | z-score [9]: -4.19 (inactive) | z-score [10]: -2.72 | z-score [11]: 0.262 | z-score [12]: -1.23 | z-score [13]: -0.284 | z-score [14]: -0.143 | z-score [15]: -0.272 | z-score [16]: -1.96 | z-score [17]: -1.19 (inactive) | z-score [18]: -0.317 | z-score [19]: -0.00815 | z-score [20]: -0.621 (inactive)

COCCOC(=O)N1C(=O)[C@@]2(c3cc(C#CCC(C(=O)OC)C(=O)OC)ccc31)[C@H](c1ccc(O)cc1)N1[C@H](c3ccccc3)[C@H](c3ccccc3)OC(=O)[C@H]1[C@@H]2C(N)=O
z-score [1]: -0.648 (inactive) | composite z-score [2]: 0.245 | z-score [3]: 9.52 (active) | z-score [4]: 1.33 (inactive) | z-score [5]: 0.0021 (inactive) | z-score [6]: 0.213 (inactive) | z-score [7]: -0.185 | z-score [8]: 1.4 (inactive) | z-score [9]: 0.525 (inactive) | z-score [10]: 1.14 | z-score [11]: -0.78 | z-score [12]: 0.618 | z-score [13]: -0.568 | z-score [14]: -2.89 | z-score [15]: -3.48 | z-score [16]: -1.63 | z-score [17]: -0.791 (inactive) | z-score [18]: -0.799 | z-score [19]: 0.0557 | z-score [20]: -0.195 (inactive)

[N-]=[N+]=NCc1ccccc1C[C@@]1(C(=O)NCC(O)CO)N=C(c2ccc(OCCCO)cc2)O[C@@H]1c1ccccc1CN=[N+]=[N-] (stereo not given in full)
z-score [1]: 0.19 (inactive) | composite z-score [2]: 0.455 | z-score [3]: 27.4 (active) | z-score [4]: 14.6 (active) | z-score [5]: 0.029 (inactive) | z-score [6]: 2.24 (inactive) | z-score [7]: -0.324 | z-score [8]: 0.266 (inactive) | z-score [9]: 1.54 (inactive) | z-score [10]: 2.31 | z-score [11]: -1.05 | z-score [12]: 0.208 | z-score [13]: -0.0726 | z-score [14]: -1.4 | z-score [15]: -2.2 | z-score [16]: -0.382 | z-score [17]: -1.04 (inactive) | z-score [18]: -0.762 | z-score [19]: -0.737 | z-score [20]: -0.2 (inactive)

COc1ccc([Si](C)(C)[C@H]2[C@H](CC(=O)N(CCO)Cc3ccccc3)O[C@@]3(C(=O)N(Cc4cccc(N5CCC5=O)c4)c4ccccc43)[C@@H]2C)cc1
z-score [1]: 2.2 (inactive) | composite z-score [2]: 0.356 | z-score [3]: 11.6 (active) | z-score [4]: 1.88 (inactive) | z-score [5]: -0.614 (inactive) | z-score [6]: -0.356 (inactive) | z-score [7]: 0.408 | z-score [8]: 0.804 (inactive) | z-score [9]: 0.957 (inactive) | z-score [10]: 1.43 | z-score [11]: -1.42 | z-score [12]: 1.48 | z-score [13]: -1.93 | z-score [14]: -1.6 | z-score [15]: -4.08 | z-score [16]: 0.967 | z-score [17]: 0.498 (inactive) | z-score [18]: -0.873 | z-score [19]: -1.27 | z-score [20]: -1.97 (inactive)

COCCOC(=O)N1C(=O)[C@@]2(c3cc(C#CCNC(N)=O)ccc31)[C@H](c1ccc(O)cc1)N1[C@H](c3ccccc3)[C@H](c3ccccc3)OC(=O)[C@H]1[C@@H]2C(=O)Nc1nc2ccccc2s1
z-score [1]: 3.62 (inactive) | composite z-score [2]: 0.144 | z-score [3]: 1.13 (inactive) | z-score [4]: -0.361 (inactive) | z-score [5]: 0.284 (inactive) | z-score [6]: -0.0972 (inactive) | z-score [7]: 2.46 | z-score [8]: 0.806 (inactive) | z-score [9]: 0.969 (inactive) | z-score [10]: 1.33 | z-score [11]: 1.7 | z-score [12]: 0.663 | z-score [13]: 0.461 | z-score [14]: 0.553 | z-score [15]: -0.397 | z-score [16]: -2.95 | z-score [17]: 1.56 (inactive) | z-score [18]: -1.03 | z-score [19]: 0.189 | z-score [20]: 1.69 (inactive)
